Measured values taken from PubChem BioAssay AID1569 (National Center for Advancing Translational Sciences (NCATS), 2009).
Inconclusive results are not listed. Calls of active or inactive are those of the source. The call rests on the fitted dose curve; in most records, active means well fitted inhibition curve with a large enough effect; inconclusive means small, poorly fitted or top-dose-only effect, or effect the other way, or another doubt; inactive means no such curve, though single readings can be large or run the other way.

Test: Confirmation Concentration-Response Assay for lipid storage modulators; further: nearly all actives have a fitted effect of over 80% in size
Settings: Drosophila S3 cells, lipid droplet BODIPY/CellTracker ratio, 18-24 h
From the text: NIH Molecular Libraries Probe Production Centers Network [MLPCN] NIH Chemical Genomics Center [NCGC] MLPCN Grant: 1 R03 MH085686-01 Assay Submitter (PI): Beller, Mathias; Max-Planck-Institut fur Biophysikalische Chemie NCGC Assay Overview: Storing lipids as a reservoir for energy or the anabolism of elementary metabolites is a common feature of probably all cells and is conserved from bacteria to humans. The universal cellular lipid storage organelle is the so-called lipid storage droplet (LD). Although ubiquitous, LDs share a simple structure composed of a hydrophobic core that harbors the storage lipids, which is shielded by a droplet-specific phospholipid monolayer to which proteins are attached. […] Exo1 identified in the primary screen (AID 1519) and several analogs were measured in the lipid storage assay as 24-point concentration-response curves to confirm potency and SAR.
We dispensed 4 uL of cells at 1.25 x 10^6 cells/mL into LoBase Aurora COC 1,536-well plates (black walled, clear bottom) with a bottle-valve solenoid-based dispenser (Aurora) to obtain 5,000 cells/well. […] Fluorescence was detected by excitation of the fluorophores with a 488-nm laser on an Acumen Explorer (TTP Lab Tech). […] Cells were detected using channel 3 (575- 640 nm) with 5-um width and 100-um depth filters. The ratio of the total intensity in PMT channel 1 over total intensity of channel 3 was also calculated. […]
Potency means the concentration at half of the fitted maximal effect.

Compound | Potency
COc1cc2c(cc1OC)[C@@H]1C(=O)c3ccc4c(c3O[C@@H]1CO2)C[C@H](C(C)C)O4 | 0.0499 µM (active)
O=C(Nc1cccc(Cl)c1)OC1CN2CCC1CC2 (configuration not stated) | 8.88 µM (active)
